Peg3 promoter – inhibitors of Peg3 promoter; HeLa PEG-Prom luciferase reporter, luminescence, overnight; inhibition, % at 20 µM; 1.7% of 360,000 active; AID 588405;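 active means inhibition of at least 50% at 20 µM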
HIF-2a inh – blocks HIF-2a reporter activity; 786-0 RCC cells HIF-2a reporter, luciferase luminescence, overnight; inhibition, % at 18.8 µM; 0.72% of 360,000 active;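 active means inhibition of the luminescence signal of 40% or more relative to plate controls, in a single-dose primary screen at 18.75 µM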
TROY signal inh – blocks TROY-dependent signaling in reporter cells; Q293 LMP1-TROYcd NF-kB luciferase reporter, 4 h; inhibition, % at 10 µM; 0.98% of 360,000 active; AID 1347056;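 active means compounds whose plate-normalised and pattern-corrected inhibition of the luciferase reporter signal at the single screening dose is 50% or more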
KKLEB cytotox – CF airway cell cytotoxicity counter-screen. activity change (cytotoxicity), % at 5 µM. 0.36% of 360,000 active. KKLEB CF airway cells viability, ATPlite luminescence, overnight; hits give low values; cells stimulated with P. aeruginosa culture filtrate;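 active means corrected activity change at or below -50% at 5 µM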
CF NFkB inh – inhibitors of cystic fibrosis induced NF-kB; inhibition, % at 5 µM; 0.86% of 360,000 active; KKLEB NF-kB-GFP reporter, PAF-induced, GFP fluorescence overnight;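 active means at least 50% inhibition at 5 µM, scaled per plate between neutral and stimulator controls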;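 further: PAF is a Pseudomonas aeruginosa culture filtrate used as stimulus; plate controls were PAF-stimulated DMSO wells for no effect and unstimulated DMSO wells for full effect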
TWEAK-Fn14 inh – inhibitors of TWEAK-Fn14 interaction signaling | TWEAK-stimulated Fn14 reporter cells, luciferase luminescence, 8 h | inhibition, % at 10 µM | 2% of 360,000 active | AID 1159606; in the data active means inhibition above about 50%
* hit, by the source's call; . = not tested or not shown. Most compounds without a hit are left out; they make up all but 4% or so of the library.

SMILES	Peg3 promoter	HIF-2a inh	TROY signal inh	KKLEB cytotox	CF NFkB inh	TWEAK-Fn14 inh
COc1ccc(N2CCN(C(=O)c3ccccc3N(C)S(=O)(=O)c3ccc(C)cc3)CC2)cc1	30.3	12.9	14.9	1.9	-16.3	8.2
CCc1nnc(NC(=O)c2ccc(S(=O)(=O)N3CCc4ccccc4C3)cc2)s1	4.1	-1.6	5.2	-5.1	-10.8	4.2
CCOC(=O)c1nc(Nc2ccc(Nc3ccccc3)cc2)c2ccccc2n1	44.1	-42.3	53.9*	4.7	-21.9	42.5
CC(NS(=O)(=O)c1ccc(Br)cc1)C(=O)NCCc1ccccc1 (centres undefined)	14.8	13.9	56.8*	14.4	17.9	-2.2
O=C(NC1CCCCCCC1O)c1ccccc1 (centres undefined)	-7.5	-12.4	4.0	-6.0	-3.2	4.9
CC(=O)c1ccc(N=Nc2c(C)[nH][nH]c2=O)cc1	-121.4	-165.2	-23.8	4.1	3.9	-22.7
Cc1ccc2c(c1)CCCN2S(=O)(=O)c1cccc(C(=O)Nc2ccccc2C(=O)O)c1	18.5	-11.3	54.6*	-10.3	10.9	9.8
CC(=O)NC1=C(Nc2ccc(N(C)C)cc2)C(=O)c2ccccc2C1=O	-247.4	-213.4	24.4	1.1	-0.5	42.7
N=c1n(Cc2ccc(Cl)cc2)c2ccccc2n1CC(O)COc1ccccc1 (centres undefined)	101.4*	-21.8	5.8	-49.5	33.8	4.0
N=c1n(Cc2ccccc2)c2ccccc2n1CC(O)COc1ccc(Cl)cc1Cl (centres undefined)	103.5*	7.5	60.0*	-27.7	15.8	28.9
Cc1noc(C)c1S(=O)(=O)N1CCCC1C(=O)O (centres undefined)	0.0	13.0	-9.9	9.1	-0.8	1.7
CCCc1nc2ccc(NC(=O)c3cccs3)cc2c(=O)n1Cc1ccc(Cl)cc1	-20.2	-98.8	-9.3	-2.5	5.5	18.5
CCOc1ccccc1Nc1nc(-c2sc(NC(=O)c3ccco3)nc2C)cs1	60.3*	15.0	5.0	-9.7	19.0	11.7
O=C(NC(NNc1ccc([N+](=O)[O-])cc1)(C(F)(F)F)C(F)(F)F)c1ccccc1Cl	4.2	-6.1	9.8	-8.7	-21.9	-2.4
COc1ccc(C2=CC(=O)N(Nc3ccccc3)C2=O)cc1	39.7	33.6	2.7	2.5	28.6	12.3
O=C(O)c1ccc(C2Nc3ccccc3C(=O)N2Cc2ccccc2)cc1 (centres undefined)	9.8	19.7	-2.3	-7.8	19.5	-4.8
C[C@H]1COC2=C1C(=O)C(=O)c1c2ccc2c1CCCC2(C)C	47.5	-49.9	31.0	-2.9	56.6*	35.8
Cc1[nH]c2ccccc2c1C(=O)C(=O)N1CCN(c2ccccc2F)CC1	7.6	19.2	3.5	4.3	-17.6	6.8
CC1CCN(C(=O)c2ccc(S(=O)(=O)Cc3cccc(F)c3)c([N+](=O)[O-])c2)CC1	33.1	21.6	36.3	-18.9	37.1	65.7*
O=C(C(=O)N(C1CCCCC1)C1CCCCC1)c1ccccc1	.	-13.4	.	.	.	.
Cc1ccsc1C(=O)Nc1ccc2c(c1)OCCO2	-128.3	-88.6	-15.5	-8.9	-1.1	32.7
Cc1nn(-c2ccccc2)c(C)c1NC(=O)COc1ccc(C#N)cc1	24.3	12.8	-18.8	9.6	-11.0	24.4
COc1ccccc1CNC(=O)C(=O)NCC1OCCN1S(=O)(=O)c1ccc(Br)cc1 (centres undefined)	7.7	14.1	9.2	-10.5	7.2	-8.0
Cn1cnc([N+](=O)[O-])c1S(=O)(=O)c1cccc(Cl)c1	111.5*	35.5	63.9*	-54.2*	35.6	17.7
NS(=O)(=O)c1ccc(N=Nc2c(-c3ccccc3)[nH]n(-c3nc(-c4ccccc4)cs3)c2=O)cc1	71.3*	-48.5	-10.8	10.8	27.1	24.5
COc1ccc2[nH]c3nc(SC(C)C)nnc3c2c1	-138.7	-161.0	54.4*	-10.7	-14.8	92.0*
Cc1cc([N+](=O)[O-])nn1CC(=O)NC(C)c1ccccc1 (centres undefined)	-0.4	10.9	-3.5	-6.0	-9.5	110.3*
O=C1N[C@@H](c2ccccc2)COC(=O)[C@@H](Cc2ccc(F)cc2)CC/C=C/C[C@@H]1CC(=O)N(CCO)Cc1ccccc1	26.9	7.5	18.3	10.4	-15.6	59.5*

Screening data from PubChem BioAssay.
